Data: PubChem BioAssay
The source made the active and inactive calls.

Columns and labels:
[1] = tested on: Plasmodium falciparum Sir2 (PF13_0152, Sir2A); assay: Plasmodium falciparum Sir2A binding compounds – biochemical, small-molecule microarray, 635 nm fluorescence, primary screen (AID 1098); conditions: fluorescence 635 nm, higher = more signal;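 further: score merges spot fluorescence intensity with its signal-to-noise ratio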
[2] = probe aDKK1 binding to arrayed compounds – biochemical, biotinylated probe, 635/667 nm fluorescence, primary screen (AID 1099); conditions: small-molecule microarray, higher = more signal;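 further: score merges 667nm spot fluorescence with signal to noise across triplicate slides; reference of the scale not given here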
[3] = probe aCHRDL2 binding to arrayed compounds – biochemical, biotinylated probe, 635/667 nm fluorescence, primary screen (AID 1100); conditions: small-molecule microarray, higher = more signal
[4] = change in splice reporter luminescence, either direction, cell-based, HEK293, spliceosome inhibition project, primary screen (AID 1101); conditions: HEK293 splicing luciferase reporter, 24 h, higher = more signal, called active from +8 up or from −8 down;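 further: HEK293 cells carrying a splicing-competent luciferase reporter gene; test concentration not given here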
[5] = biological target: Fibroblast growth factor 10 (Homo sapiens) (UniProt O15520); assay: compounds binding fibroblast growth factor 10 – biochemical, small-molecule microarray, 635 nm fluorescence, primary screen (AID 1102); conditions: FGF10 binding, fluorescence 635 nm, higher = more signal
[6] = tested on: glycogen synthase kinase-3 (GSK3A per assay name; protocol says GSK3B); assay: compounds binding glycogen synthase kinase-3 – biochemical, small-molecule microarray, 635 nm fluorescence, GSK3A, primary screen (AID 1103); conditions: fluorescence 635 nm, higher = more signal; further: the record names both GSK3A and GSK3B
[7] = biological target: Epidermal growth factor receptor (Homo sapiens) (UniProt P00533); assay: compounds binding epidermal growth factor receptor – biochemical, small-molecule microarray, 635 nm fluorescence, primary screen (AID 1104); conditions: EGFR binding, higher = more signal;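 further: score merges 667 nm emission intensity with spot signal to noise over triplicate slides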
[8] = biological target: Follistatin-related protein 3 (Homo sapiens) (UniProt O95633); assay: compounds binding follistatin-related protein 3 – biochemical, small-molecule microarray, 635 nm fluorescence, primary screen (AID 1105); conditions: FSTL3 binding, higher = more signal;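 further: score merges emission near 667 nm and signal to noise per printed spot across three slides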
[9] = biological target: Dickkopf-related protein 1 (Homo sapiens) (UniProt O94907); assay: small molecules binding DKK1 protein – biochemical, small-molecule microarray, 635 nm fluorescence scan, primary screen (AID 1106); conditions: higher = more signal;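 further: score merges emission near 667 nm with signal to noise over three replicate slides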
[10] = tested on: Inhibin beta A chain (activin A); assay: small molecules binding activin A – biochemical, small-molecule microarray, 635 nm fluorescence scan, primary screen (AID 1107); conditions: INHBA, higher = more signal;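 further: mouse activin A protein probed at 4.33 µg/mL on printed slides; score merges bound-protein fluorescence near 667 nm with spot signal-to-noise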

Dickkopf-related protein 1 (Homo sapiens), sequence (O94907 whole entry, looked up): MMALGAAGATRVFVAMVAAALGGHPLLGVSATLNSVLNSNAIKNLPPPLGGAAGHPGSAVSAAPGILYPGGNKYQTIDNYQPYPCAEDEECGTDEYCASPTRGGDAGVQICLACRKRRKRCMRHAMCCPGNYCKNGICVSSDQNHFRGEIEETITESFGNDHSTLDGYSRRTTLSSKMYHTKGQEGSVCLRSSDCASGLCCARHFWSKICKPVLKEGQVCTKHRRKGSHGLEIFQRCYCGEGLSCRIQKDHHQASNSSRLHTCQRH
Fibroblast growth factor 10 (Homo sapiens), sequence (O15520 whole entry, looked up): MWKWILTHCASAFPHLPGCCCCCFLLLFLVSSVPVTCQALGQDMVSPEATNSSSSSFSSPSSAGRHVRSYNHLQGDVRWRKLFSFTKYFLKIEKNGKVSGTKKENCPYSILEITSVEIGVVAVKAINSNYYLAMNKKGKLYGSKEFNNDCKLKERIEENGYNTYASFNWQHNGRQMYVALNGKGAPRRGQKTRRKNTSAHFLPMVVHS
Follistatin-related protein 3 (Homo sapiens), sequence (O95633 whole entry, looked up): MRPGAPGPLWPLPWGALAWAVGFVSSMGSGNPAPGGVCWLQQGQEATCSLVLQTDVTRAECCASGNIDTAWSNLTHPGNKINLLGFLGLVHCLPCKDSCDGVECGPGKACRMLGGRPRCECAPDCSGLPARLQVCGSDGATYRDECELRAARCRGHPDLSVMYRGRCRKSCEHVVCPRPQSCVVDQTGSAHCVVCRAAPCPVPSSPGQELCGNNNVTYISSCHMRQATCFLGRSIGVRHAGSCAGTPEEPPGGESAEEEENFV
Epidermal growth factor receptor (Homo sapiens), sequence (P00533 whole entry, looked up): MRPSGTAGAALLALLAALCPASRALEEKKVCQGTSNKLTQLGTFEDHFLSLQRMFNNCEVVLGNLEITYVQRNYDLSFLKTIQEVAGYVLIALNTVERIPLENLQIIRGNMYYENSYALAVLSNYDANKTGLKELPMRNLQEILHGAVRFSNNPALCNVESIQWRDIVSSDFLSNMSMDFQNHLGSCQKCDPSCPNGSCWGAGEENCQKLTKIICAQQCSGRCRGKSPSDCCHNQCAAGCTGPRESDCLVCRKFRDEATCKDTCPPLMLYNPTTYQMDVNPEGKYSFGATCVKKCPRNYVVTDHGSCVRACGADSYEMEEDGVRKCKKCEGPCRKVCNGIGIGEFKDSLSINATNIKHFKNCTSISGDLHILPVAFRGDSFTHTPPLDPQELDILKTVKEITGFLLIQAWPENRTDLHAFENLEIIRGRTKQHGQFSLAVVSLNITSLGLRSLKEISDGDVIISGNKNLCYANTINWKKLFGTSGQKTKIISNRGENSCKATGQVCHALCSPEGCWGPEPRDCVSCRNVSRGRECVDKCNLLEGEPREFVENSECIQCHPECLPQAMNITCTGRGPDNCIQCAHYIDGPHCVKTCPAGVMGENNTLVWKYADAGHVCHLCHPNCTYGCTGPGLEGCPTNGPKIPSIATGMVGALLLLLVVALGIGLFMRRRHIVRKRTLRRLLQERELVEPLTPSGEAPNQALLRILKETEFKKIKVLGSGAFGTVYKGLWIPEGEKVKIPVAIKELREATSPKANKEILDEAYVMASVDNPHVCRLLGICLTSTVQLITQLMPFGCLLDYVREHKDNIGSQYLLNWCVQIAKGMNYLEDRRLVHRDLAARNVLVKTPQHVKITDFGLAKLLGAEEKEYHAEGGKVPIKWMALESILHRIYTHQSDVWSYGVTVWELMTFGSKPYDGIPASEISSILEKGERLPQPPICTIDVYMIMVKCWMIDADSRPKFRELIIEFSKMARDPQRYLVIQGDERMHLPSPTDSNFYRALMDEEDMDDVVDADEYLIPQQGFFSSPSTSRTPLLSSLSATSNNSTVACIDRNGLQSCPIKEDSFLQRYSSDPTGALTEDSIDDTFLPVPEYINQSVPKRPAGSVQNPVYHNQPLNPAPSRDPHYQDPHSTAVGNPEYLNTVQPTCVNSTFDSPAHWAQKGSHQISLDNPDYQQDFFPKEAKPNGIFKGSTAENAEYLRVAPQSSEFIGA

| SMILES | composite z-score [1] | composite z-score [2] | composite z-score [3] | z-score [4] | composite z-score [5] | composite z-score [6] | composite z-score [7] | composite z-score [8] | composite z-score [9] | composite z-score [10] |
| --- | --- | --- | --- | --- | --- | --- | --- | --- | --- | --- |
| CC(C)Cc1ccc(CN2CC[C@@H](NS(=O)(=O)c3ccccc3)C2)cc1 | -0.265 | -0.367 | -0.747 | 3.53 (inactive) | -0.0725 | -0.375 | -0.608 | 0.0789 | 0.292 | 0.298 |
| O=C1C=CC(=O)[C@@H]2CC(COc3ccccc3)=C3[C@@H](CCc4ccccc4)OB(O)C[C@@H]3[C@H]12 | 0.403 | -0.339 | -0.523 | 2.04 (inactive) | 0.545 | 0.34 | 0.515 | 0.887 | 1.07 | 0.72 |
| [N-]=[N+]=NCc1ccccc1C[C@]1(C(=O)O)N=C(c2ccc(OCCCO)cc2)O[C@H]1c1ccccc1 | 1.44 | 0.181 | 1.06 | 0.624 (inactive) | -0.2 | 0.102 | -1 | -0.627 | -0.94 | 0.884 |
| CC(C)NC(=O)[C@@]1(Cc2ccccc2I)c2ccccc2C(=O)N(Cc2ccccc2)[C@H]1c1ccc(CO)cc1 | 1.45 | 0.461 | 0.715 | -0.227 (inactive) | 0.954 | 1.28 | 0.136 | 1.09 | 0.0622 | 0.315 |
| CN1CCC(CCCO)=CC1c1ccc(CN2CCCC2)cc1 (stereo not given) | 0.988 | 0.331 | 0.756 | 0.873 (inactive) | 1.3 | 1.3 | 1.64 | 1.48 | 1.74 | 1.86 |
| COc1ccc(C(O)C2C=CC3C(=O)N(c4ccccc4)C(=O)C3N2Nc2ccc([N+](=O)[O-])cc2)cc1OCc1ccccc1 (stereo not given) | 1.4 | 1.86 | 1.15 | 0.465 (inactive) | 1.02 | 0.735 | 0.534 | 0.763 | -0.0143 | 1.07 |
| CCCN1C(=O)[C@@]2(CCC(=O)OC(C)(C)C)N=C(c3ccc(OCCCO)cc3)O[C@H]2c2ccccc21 | 0.902 | -0.243 | 0.713 | 0.478 (inactive) | 0.9 | 1.22 | 0.246 | 0.874 | 0.242 | 1.03 |
| C=CC(COC(C)=O)NS(=O)(=O)c1ccc(Br)cc1 (stereo not given) | 0.669 | -0.461 | -0.501 | 0.217 (inactive) | 0.632 | 0.903 | 0.642 | 1.01 | 0.684 | 0.12 |
| C=CCNC(=O)[C@@H]1[C@H]2C(=O)O[C@H](c3ccccc3)[C@H](c3ccccc3)N2[C@H](c2ccccc2OCCO)[C@@]12C(=O)Nc1ccc(C#CC3=CCCCC3)cc12 | 0.71 | -0.0328 | 0.111 | -0.829 (inactive) | 1.22 | 1.32 | 0.478 | 1.38 | 0.479 | 0.982 |
| CCCCC=C[C@@H](NC(=O)c1cccs1)c1ccccc1 | -0.15 | -0.0451 | 0.359 | -3.77 (inactive) | 0.44 | 0.476 | -0.273 | -0.171 | 0.13 | 0.764 |
| CCOC(=O)[C@H]1C/C=C/C[C@H](C(=O)OCC)C(=O)O[C@H]2[C@@H](OC)O[C@H](CO)[C@@H](OC(=O)Nc3ccc4c(c3)OCO4)[C@@H]2OC1=O | 0.353 | 0.0005 | 0.0193 | -1.14 (inactive) | 0.79 | 0.677 | -0.407 | 0.294 | -0.009 | 0.456 |
| COc1ccc(C(=O)Nc2cccc(CN3C(=O)[C@@]4(O[C@@H](CCn5cc(CCO)nn5)[C@H]([Si](C)(C)c5ccc(OC)cc5)[C@H]4C)c4ccccc43)c2)cc1 | 0.758 | -0.111 | 0.124 | -1.16 (inactive) | 0.997 | 1.17 | 0.558 | 1.38 | 0.851 | 1.4 |
| Cc1ccc([C@H]2[C@H](C(=O)O)[C@H](Sc3ccccc3)[C@@H](C(C)C)N2S(=O)(=O)c2ccc(C)cc2)cc1 | 0.587 | -0.403 | 0.355 | 0.27 (inactive) | 0.95 | 1.22 | 0.151 | 0.905 | 0.168 | 0.417 |
| C=CCOC(=O)[C@H]1[C@@H]2C(=O)O[C@@H](c3ccccc3)[C@@H](c3ccccc3)N2[C@@H](c2ccc(OCCOC(=O)[C@@H]3C[C@@H]4C(=O)NCC(=O)N4[C@@H]3c3ccc(O)cc3)cc2)[C@]12C(=O)Nc1ccccc12 | 1.24 | -0.206 | -0.167 | -1.15 (inactive) | 1.14 | 1.19 | 0.457 | 1.34 | 0.535 | 0.217 |
| O=C1O[C@@H](c2ccccc2)[C@@H](c2ccccc2)N2[C@@H](c3ccc(OCCO)cc3)[C@]3(C(=O)Nc4ccccc43)[C@@H](C(=O)Nc3nc4ccccc4s3)[C@H]12 | 1.66 | 0.738 | 0.478 | -0.876 (inactive) | 1.31 | 1.07 | 0.528 | 1.15 | 0.651 | 0.411 |
| CC(C)N1C(=O)c2ccccc2[C@@H](C(=O)NCCCN(C)C)[C@@H]1c1ccc(CO)cc1 | 1.31 | 0.744 | 1.01 | -0.472 (inactive) | 0.0328 | -0.367 | -0.568 | -0.85 | -1.25 | 0.557 |
| COCCOC(=O)N1C(=O)[C@@]2(c3cc(C#CCNC(N)=O)ccc31)[C@H](C(=O)N1CCN(c3ncccn3)CC1)[C@H]1C(=O)O[C@H](c3ccccc3)[C@H](c3ccccc3)N1[C@@H]2c1ccccc1OCCO | 1.2 | 0.265 | 0.714 | -0.619 (inactive) | 1.13 | 0.0685 | 0.736 | 1.24 | 1.7 | 1.02 |
